A word on the inhibition: it is the drop in the measured response relative to a control, in per cent.

This is one part of the list. Calls of active or inactive are those of the source.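 The calls were made as follows: active = mean inhibition above the hit cutoff derived in the earlier primary screen (cut at about 25% in these data); inactive = the rest.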

We go through 23 compounds from PubChem BioAssay AID1521 (The Scripps Research Institute Molecular Screening Center, 2009).

A short description of the test: reduced survival of JAK2V617F-driven Ba/F3 cells – cell-based, Ba/F3 EpoR-JAK2V617F, luminescence, triplicate, JAK2V617F inhibitor project, confirmation (AID 1521).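 Also: 0% = DMSO-treated cells and 100% = JAK inhibitor I control wells; higher means lower luminescence from reduced cell ATP and viability.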 The settings on record: Ba/F3 EpoR-JAK2V617F viability, CellTiter-Glo luminescence; at 5.6 µM; hits give high values. For orientation: In ATP-based viability assays light output follows the ATP content of the culture.
For the compound `COc1ccccc1N1CCN(Cc2ccc(OC)c3ccccc23)CC1`, the inhibition is 31.5% (active).
With `CCCc1nc2ccccc2c(=O)n1/N=C/c1ccc(O)c(O)c1` the figure was 67.2% (active); with `CCn1c(/C=C/c2ccc([N+](=O)[O-])o2)nc2ccccc2c1=O`, 99.1% (active); with `N#C/C=C\Oc1ccc(Cl)cc1N`, 39.2% (active).
With `c1ccc2c(c1)CSc1sccc1C2=C1CCNCC1`, the inhibition was 57.9% (active).
On to `COc1ccc(OC)c(Nc2nc(-c3ccc(O)c(O)c3)cs2)c1`, for which the inhibition was 99% (active).
Under `COc1ccc(Cc2nnc(N/N=C/c3ccccc3O)[nH]c2=O)cc1OC` stands 98.9% (active).
Under `COc1cc(OC)cc(C(=O)N[C@H](C(=O)Nc2nc3ccccc3[nH]2)C(C)C)c1` stands 99.1% (active); under `Cc1ccc(C2=NN(C)c3nc4ccccc4n3C2)cc1`, -7.33% (inactive).
Under `Cc1ccc(NC(=S)N(CCCN2CCC(C)CC2)Cc2ccco2)cc1` stands 52.5% (active); under `Cc1cccc(NC(=O)c2ccc([N+](=O)[O-])o2)c1`, 84.7% (active).
`CN(Cc1ccc2nsnc2c1)Cc1nc(Cc2cccc(F)c2)no1`: the inhibition was 7.27% (inactive).
Regarding `CSCC(=O)N1CCCC(C(=O)c2cc(F)ccc2F)C1` (stereo not drawn), the inhibition is -9.05% (inactive).
Under `O=C(CCl)Nc1ccc(Sc2ccc(NC(=O)CCl)cc2)cc1` stands 99.7% (active).
For `Oc1ccc(/C=N/Nc2ccc(C(F)(F)F)cn2)cc1O`, the inhibition is 99.2% (active).
With `Cc1ccc(S(=O)(=O)C2(S(=O)(=O)c3ccc(C)cc3)CCCC2)cc1`, the inhibition was 62.1% (active).
On to `COc1cc(OC)c(C(=O)NC2CCCCCC2)cc1OC`, for which the inhibition was 18.7% (inactive).
Take `O=c1oc2ccccc2cc1-c1cn(-c2ccccc2)c(=S)[nH]1`: the inhibition is 92.7% (active).
With `COc1ccc(-c2csc(Nc3ccc(O)cc3)n2)cc1`, the inhibition was 97.2% (active).
With `Cn1c(CCN2CCCCCC2)nc2cc(NC(=O)Nc3ccccc3)ccc21` the figure was -1.25% (inactive).
Regarding `O=C(CCl)N(Cc1cccc([N+](=O)[O-])c1)c1cccc(Cl)c1`, the inhibition was 99.7% (active).
With `CCCn1c(NC(=O)C23CC4CC(CC(O)(C4)C2)C3)nc2ccccc21` the figure was -6.61% (inactive); with `CCC1CCCCN1CCCNC(=O)c1cc2c(Cl)nc3ccccc3c2s1` (stereo not drawn), 12.1% (inactive).
